Screens as filed in PubChem.
Only some compounds are listed: those with a hit (about 8% of all), similar ones and a draw of the others.
FMDV inh = High Throughput Screening for Foot and Mouth Disease Virus Antivirals. FMDV antiviral cell-based qHTS. AID 1159524, 2015. Potency, µM (top dose mostly 57.9 µM), without a hit: top-dose activity change, negative = inhibition, actives largely listed as inhibitors. 410,000 tested, 1.2% active; calls by dose curve; tested in HEK293T cells; note: read-out not given here; potency is the fitted concentration of half-maximal effect; % is set by controls: 0 for no effect and ±100 for the full control effect; nearly all actives have a fitted effect of over 45% in size
HCMV antiviral = qHTS Assay for inhibitors of the human cytomegalovirus (HCMV); 410,000 tested, 4.5% active; activity change, negative = inhibition, % at 57.5 µM; HFF cells, HCMV-luciferase reporter, 72 h; stronger effect = lower value; AID 1259415, 2018; in the data active = activity change below about -60%; inconclusive = no clear call, values can overlap the other calls; inactive = above about -39%; note: % is set by controls: 0 for no effect and ±100 for the full control effect
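Two compound doses tested in HFFs infected with HCMV-luciferase, MOI 1 PFU/cell, 72 h at 37C. Lysate luminescence read with OneGlo; data normalized against buffer-only and 10uM Salinomycin inhibitor controls.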
LASV entry inh = qHTS for Inhibitors of binding or entry into cells for Lassa Virus | Lassa virus pseudotype entry inhibition, cell reporter | Potency, µM (doses to about 37.9 µM), for the others: at the top dose activity change, negative = inhibition, hits mostly inhibitors | 300,000 tested, 1.2% active | AID 540256, 2011; calls by dose curve; tested in HEK293 cells; note: potency is the fitted concentration of half-maximal effect; % is set by controls: 0 for no effect and ±100 for the full control effect; nearly all actives have a fitted effect of over 50% in size
SARS PLpro yeast = qHTS of Yeast-based Assay for SARS-CoV PLP | S. cerevisiae expressing SARS-CoV PLpro, growth rescue | Potency, µM (series often up to 32.9 µM), for the others: at the highest dose activity, positive = growth rescue, actives largely listed as activators | 330,000 tested, 0.19% active | AID 485353, 2010; calls by dose curve; note: potency is the fitted concentration of half-maximal effect; 0% is about no effect; nearly all actives have a fitted effect of over 55% in size
MARV entry inh = qHTS for inhibitors of binding or entry into cells for Marburg Virus; Marburg virus pseudotyped entry inhibition, cell reporter; Potency, µM (series often up to 37.8 µM), for the others: at the highest dose activity change, negative = inhibition, usual class: inhibitors; 300,000 tested, 1.8% active; AID 540276, 2011; calls by dose curve; tested in HEK293 cells; note: potency is the fitted concentration of half-maximal effect; % is set by controls: 0 for no effect and ±100 for the full control effect
HCV inhibitor = qHTS Assay for Inhibitors of Hepatitis C Virus (HCV). Huh7.5.1 HCVcc-Cre infection, luciferase reporter, 44 h. Potency, µM (highest dose often 41.8 µM), without a hit: at the highest dose activity change, negative = inhibition, hits mostly inhibitors. 340,000 tested, 3.4% active; active = well fitted inhibition curve with a large enough effect; inconclusive = small, poorly fitted or top-dose-only effect, or another doubt; inactive = no such curve, though single readings can be large or run the other way; note: potency is the fitted concentration of half-maximal effect; % is set by controls: 0 for no effect and ±100 for the full control effect
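1,000 cells/well; 4 h culture; + compound; + HCVcc-Cre (~0.5 moi); 44 h; luciferase substrate, RT 15 min; read 15 sec.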
Numbers without * were called inactive; u = inconclusive; x = not tested or not shown; [ ] = remark or other dose.

SMILES | FMDV inh | HCMV antiviral | LASV entry inh | SARS PLpro yeast | MARV entry inh | HCV inhibitor
Cc1cccc(Nc2nc(N)c([N+](=O)[O-])c(N3CC(C)OC(C)C3)n2)c1 (stereo unspecified) | 3.16µM* | 10.2 | x | -1.5% | x | 10µM*
Cc1ccc2c(CC(=O)N3CCOc4ccc(CN5C[C@@H](C)O[C@@H](C)C5)cc4C3)cc(=O)oc2c1 | -6.3% | x | x | x | x | x
CCN1CCN(CCCNC(=O)c2ccc(/C=C3/Sc4ccccc4N(Cc4ccccc4F)C3=O)cc2)CC1 | -19.5% | u | x | -12.3% | x | 11.2µM*
CCOC(=O)C(O)(c1ccc(NC(=S)NC(=O)c2ccc(Cl)cc2Cl)c(C)c1)C(F)(F)F (stereo unspecified) | u | u | 10.3µM* | -45.4% | u | u
Cc1ccccc1C(=O)N(Cc1cccs1)C1CCS(=O)(=O)C1 (stereo unspecified) | -12.4% | -84.1* | u | -0.2% | -1.8%[46.1 µM] | -0.6%
Cc1ccc(CNCc2c(C(=O)O)n(Cc3ccccc3C)c3cc(C)ccc23)cc1 | u | 24.6 | 8.6%[46.1 µM] | x | x | x
Cc1ccc(-c2noc(C3CCCN(C(=O)c4c(F)cccc4F)C3)n2)cc1 (stereo unspecified) | -26.7% | u | 24.9%[14.3 µM] | -2.8% | -5.5% | x
CCOc1ccccc1NC(=O)N(Cc1ccc(F)cc1)C1CCN(CC)CC1 | 24.7% | -25.3 | u | x | x | x
CC1CCCN(c2c([N+](=O)[O-])cc(C(=O)O)cc2[N+](=O)[O-])C1 (stereo unspecified) | -4.8% | -101.4* | x | 1.2% | x | -2.5%
CSc1ccc(CNc2nnnn2C)cc1 | -15.8% | -80.6* | 19.3%[46.1 µM] | 1.3% | -16.0%[46.1 µM] | 4.4%
C=C[C@@H]1c2cc(C)ccc2N(S(=O)(=O)c2ccc(C)cc2)[C@H](c2ccc(OC(C)=O)cc2)C1(C#N)C#N | 0.0% | -97.4* | x | 3.2% | x | 8.91µM*
O=C(CN1C(=O)/C(=C\C=C\c2ccccc2)SC1=S)Nc1ccc(F)cc1 | 0.7% | -30.4 | u | 19.3% | -1.3% | -15.8%
CCOC(=O)/C(=C\c1cn(C)c2ccccc12)[N+](=O)[O-] | 28.2µM* | 89.6 | 0.2% | 1.8% | 13.7% | 7.5%
CCOC(=O)c1cn(-c2ccccc2)nc1-c1ccncc1 | -24.0% | -17.2 | 18.3% | -2.0% | -19.0% | 10µM*
CN(C)CCCCl | x | 0.6 | x | x | x | x
O=C(C[n+]1cccc2ccccc21)c1ccc(NC(=O)c2ccccc2)cc1 | -22.9% | -83.3* | x | 0.9% | x | -12.6%
O=C(NCc1ccccn1)c1cccc(S(=O)(=O)N2CCc3ccccc32)c1 | -11.2% | 8.1 | -26.3% | 0.9% | -26.7% | u
CC(C)c1ccc(OCc2ccc(C(=O)N3CCN(c4ccccn4)CC3)cc2)cc1 | u | -24.9 | u | -34.9% | u | 5.01µM*
COc1ccc(NC(=O)CCS(=O)(=O)c2nc(-c3cccs3)cc(C(F)(F)F)n2)cc1OC | 22.4µM* | -101.1* | u | x | u | x
COc1cc(NC(=O)c2cccc(Cl)c2)c(OC)cc1NC(=O)CN1CCCCC1 | -20.3% | u | -28.9% | 1.1% | u | 35.5µM*
CCc1cc(-c2nnn(CCC3COCCO3)c2CC)cc(CC)c1-c1cn(Cc2ccc3ccccc3c2)nn1 (stereo unspecified) | u | -67.4* | x | x | x | x
O=C(Nc1nc2c(s1)CCc1ccccc1-2)c1ccco1 | -7.7% | 112.2 | 17.5% | -25.0% | u | 31.6µM*
CCNc1ccc2noc3c2c1C(=O)c1ccccc1-3 | -20.8% | -37.1 | -11.1% | -65.5% | -3.7% | u
COc1ccc(N(CC(=O)N/N=C/c2ccccc2F)S(=O)(=O)c2ccccc2)cc1 | 0.6% | -76.8* | u | 1.6% | u | u
COc1cc(Cc2cc(OC)c(O)c(OC)c2)cc(OC)c1O | -2.1% | 33.2 | x | x | x | x
SMILES | FMDV inh | HCMV antiviral | LASV entry inh | SARS PLpro yeast | MARV entry inh | HCV inhibitor
COc1ccc2c(c1)CCc1cnc(-n3ncc(C(=O)NC4CCOC4)c3C3CC3)nc1-2 (stereo unspecified) | -5.3% | x | x | x | x | x
COc1cc2c(cc1OC)C(C)N(C(=O)C(NC(=O)c1ccccc1)C(C)C)CC2 (stereo unspecified) | -9.6% | 64.7 | -29.8% | -0.6% | 0.5%[46.1 µM] | u
O=C(NC1CCc2ccccc21)C1CCN(S(=O)(=O)c2ccc(Cl)cc2)CC1 (stereo unspecified) | -15.9% | -27.1 | -22.6% | -24.5% | 27.0% | 3.2%
CCS(=O)(=O)c1nc(S(=O)(=O)c2ccc(Cl)cc2)c(N2CCN(C)CC2)s1 | 0.1% | -77.3* | x | 4.2% | x | 15.9%
Fc1cccc(Cc2noc(CN3CCCN(C4Cc5ccccc5C4)CC3)n2)c1 | 7.3% | -10.7 | 6.9%[46.1 µM] | -2.0% | 11.2µM* | -3.5%
CC(C)C(=O)Nc1ccc(C(=O)Nc2nnc(C(C)(C)C)s2)cc1 | -10.5% | u | 11.8%[46.1 µM] | 0.4% | -2.4%[46.1 µM] | -12.7%
O=C(Nc1ccccc1NC(=O)NC1CCCCC1)NC1CCCCC1 | 54.3% | -105.5* | 13µM* | 0.4% | 4.61µM* | 12.6µM*
CC(=O)Nc1ccc(-c2csc(NC(=O)C3CCN(S(=O)(=O)c4cccs4)CC3)n2)cc1 | u | -69.3* | u | 8.2% | u | u
Cc1ccc(NC(=O)CN2C(=O)C3C4C=CC(C4)C3C2=O)cc1S(=O)(=O)N(C)C (stereo unspecified) | -4.7% | -102.7* | -7.4% | 12.0% | -7.3% | 15.8%
CN1CCCC1CN1CCCC1 (stereo unspecified) | -11.3% | x | x | x | x | x
COc1ccc(C(=O)Nc2ccc3ccccc3c2)cc1 | -50.5% | 0.3 | x | 0.7% | x | -11.3%
COC(=O)c1ccc2nc(NC(=O)CSCC(=O)OCC(=O)c3ccccc3)sc2c1 | -12.9% | -23.4 | 3.1% | 18.4% | 20.7% | 33.8%
CCCN1[C@@H]2c3cccc(=O)n3C[C@H]1[C@H](CO)[C@H]2C(=O)NC1Cc2ccccc2C1 | x | -10.3 | x | x | x | x
COc1ccccc1/C=C/C1(C(=O)NC2CCCC2)CC(=O)N1c1ccc(F)cc1 (stereo unspecified) | u | -82.9* | 14.6µM* | 0.8% | 5.8µM* | u
O=C(Cc1ccc(Cl)cc1)Nc1ccc(Cl)cn1 | 10.9% | 4.3 | -21.7%[46.1 µM] | -4.5% | -1.4%[46.1 µM] | -8.8%
COC(=O)c1cc(=O)n(Cc2ccco2)c(=Nc2ccc(F)c(Cl)c2)s1 | u | -29.2 | x | -6.3% | x | u
C=CCn1c(-c2ccccc2)c[nH]c1=S | 60.9% | 98.8 | 20.8% | 8.3% | 2.7% | 14.1%
Cc1ccc(-c2n[nH]c3c2C(c2cccs2)N(c2ccc(Cl)cc2)C3=O)cc1 (stereo unspecified) | u | -105.5* | u | x | u | x
CN(C)C(CNC(=O)CCc1nc2sc3c(c2c(=O)[nH]1)CCCC3)c1ccccc1 (stereo unspecified) | -22.1% | -12.7 | -0.5% | 1.5% | 10µM* | u
Cc1cc(C)c(S(=O)(=O)N2CCCCC2)cc1N(C)S(=O)(=O)c1ccc(Cl)cc1 | -13.8% | u | u | -3.2% | u | 31.6µM*
CC[C@@]1(C)Cc2c(sc3c2c(=O)n(C)c2nnc(SCc4ccc5c(c4)OCO5)n32)CO1 | x | x | x | x | -16.7% | x
O=C1C(Cl)=C(N2CCCCC2)C(=O)C(Cl)=C1c1cnc(N2CCCCC2)s1 | -2.5% | x | 11.6µM* | -6.2% | u | u
